Measured values reported in PubChem BioAssay AID1159580 (chemical genetic matrix, 2015).
Among all 5,500 compounds or so, about 2,000 (36%) were called active. Roughly 18% stayed inconclusive and do not appear here. Rule as the data show it: active = normalized growth mostly below about 0.91 (no sharp cut-off); inconclusive = no clear call, values can overlap the other calls; inactive = mostly above about 0.92. The list shows a part of the results.

Assay: chemical genetic growth profiling, strain panel (AID 1159580);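 also: tested at 20 µM; growth read once vehicle control cultures reached saturation at 30 °C; 1 = growth at the plate median or of vehicle wells; lower values mean less growth of the strain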
Conditions: S. cerevisiae deletion strains, growth OD

Measured: normalized growth

O=C(ON=C1CCCCC1)c1ccc([N+](=O)[O-])cc1
active: locus YHR030C, strain SLT2, active compounds read low 0.576 | locus YLR113W, strain HOG1, active compounds read low 0.69 | locus YPL256C, strain CLN2, active compounds read low 0.829
inactive: locus YAR019C, strain CDC15, active compounds read low 0.949 | locus YBL105C, strain PKC1, active compounds read low 0.959 | locus YBR135W, strain CKS1, active compounds read low 0.947 | locus YBR136W, strain MEC1, active compounds read low 0.956 | locus YBR160W, strain CDC28, active compounds read low 0.959 | locus YDL017W, strain CDC7, active compounds read low 0.952 | locus YDL028C, strain MPS1, active compounds read low 0.95 | locus YDL101C, strain DUN1, active compounds read low 0.954 | locus YDL108W, strain KIN28, active compounds read low 0.948 | locus YDL132W, strain cdc53, active compounds read low 0.944 | locus YDL214C, strain PRR2, active compounds read low 0.849 | locus YDR052C, strain DBF4, active compounds read low 0.962 | locus YDR054C, strain cdc34, active compounds read low 0.948 | locus YDR226W, strain ADK1, active compounds read low 0.948 | locus YDR477W, strain SNF1, active compounds read low 0.833 | locus YER123W, strain YCK3, active compounds read low 0.817 | locus YER133W, strain GLC7, active compounds read low 0.762 | locus YFL009W, strain cdc4, active compounds read low 0.942 | locus YFL029C, strain CAK1, active compounds read low 0.938 | locus YFR003C, strain YPI1, active compounds read low 0.953 | locus YFR019W, strain FAB1, active compounds read low 0.886 | locus YFR028C, strain CDC14, active compounds read low 0.942 | locus YGR040W, strain KSS1, active compounds read low 0.828 | locus YGR052W, strain FMP48, active compounds read low 0.843 | locus YGR092W, strain DBF2, active compounds read low 0.889 | locus YHR079C, strain IRE1, active compounds read low 0.784 | locus YHR082C, strain KSP1, active compounds read low 0.901 | locus YHR205W, strain SCH9, active compounds read low 0.829 | locus YIL147C, strain SLN1, active compounds read low 0.946 | locus YJL095W, strain BCK1, active compounds read low 0.771 | locus YJL128C, strain PBS2, active compounds read low 0.981 | locus YJL157C, strain FAR1, active compounds read low 0.82 | locus YJR016C, strain ILV3, active compounds read low 0.953 | locus YJR066W, strain TOR1 (second series), active compounds read low 0.814 | locus YJR066W, strain TOR1, active compounds read low 0.838 | locus YKL048C, strain ELM1, active compounds read low 0.974 | locus YKL067W, strain YNK1, active compounds read low 0.865 | locus YKL101W, strain HSL1, active compounds read low 0.881 | locus YKL193C, strain SDS22, active compounds read low 0.934 | locus YKL203C, strain TOR2, active compounds read low 0.888 | locus YLR133W, strain CKI1, active compounds read low 0.874 | locus YLR403W, strain SFP1, active compounds read low 0.783 | locus YML070W, strain DAK1, active compounds read low 0.819 | locus YMR001C, strain CDC5, active compounds read low 0.947 | locus YMR205C, strain PFK2 (second series), active compounds read low 0.876 | locus YMR277W, strain FCP1, active compounds read low 0.938 | locus YNL006W, strain LST8, active compounds read low 0.943 | locus YNL020C, strain ARK1, active compounds read low 0.876 | locus YNL161W, strain CBK1, active compounds read low 0.941 | locus YNL183C, strain NPR1, active compounds read low 0.916 | locus YNL207W, strain RIO2, active compounds read low 0.944 | locus YNL222W, strain SSU72, active compounds read low 0.948 | locus YNL307C, strain MCK1 (second series), active compounds read low 0.851 | locus YOL078W, strain AVO1, active compounds read low 0.937 | locus YOL136C, strain PFK27, active compounds read low 0.85 | locus YOR061W, strain CKA2, active compounds read low 0.867 | locus YOR119C, strain RIO1, active compounds read low 0.877 | locus YOR231W, strain MKK1, active compounds read low 0.826 | locus YOR329C, strain SCD5, active compounds read low 0.949 | locus YPL031C, strain PHO85, active compounds read low 0.78 | locus YPL153C, strain RAD53, active compounds read low 0.794 | locus YPL204W, strain HRR25, active compounds read low 0.784 | locus YPL209C, strain IPL1, active compounds read low 0.952 | locus YPR025C, strain CCL1, active compounds read low 0.948 | locus YPR106W, strain ISR1, active compounds read low 0.969 | locus YPR111W, strain DBF20, active compounds read low 0.968 | strain NNK1, active compounds read low 0.972 | strain TSCII, active compounds read low 0.936
